# This is one part of a sample in which hits are shown more often than they occur.
# TTR transcr act – increases transthyretin transcription; activation, % at 16.7 µM; AID 1117267; SH-SY5Y TTR promoter Gaussia luciferase, luminescence; 100% = recombinant luciferase protein wells; hit rate 1.3% among 92,000;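 active = activation above the mean of all tested compounds plus 3 SD, cut at about 9.5% in these data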;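 note: cells exposed to compounds for one day before reading; 0% = median of all test compound wells on the plate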
# Starred values were filed as active, the others as inactive.
SMILES,TTR transcr act
O=S(=O)(c1ccc(Cl)nc1)N(Cc1ccccc1)Cc1ccccc1,-3
Cn1c(NC(=O)c2ccccc2C(F)(F)F)cc(=O)n(C)c1=O,0
CC(=O)c1cccc(N2C(=NC(=O)CCc3ccccc3)SC3CS(=O)(=O)CC32)c1 (stereo not given),0
CCOC(=O)c1cn(Cc2ccccc2)nn1,1
COC(=O)c1cc(OC)c(OC)cc1NC(=S)Nc1cccc(Cl)c1,17*
CCOC(=O)[C@]12CCCC3=C1N(CCC3)C(=O)[C@@H](CC(=O)NCc1ccccc1)C2,-1
CCn1c(SCC(=O)Nc2ccc(N(C)C)cc2)nnc1-c1cccc(C)c1,28*
CCOC(=O)c1c(C=O)c(C)n(Cc2ccccc2)c1C,11*
CNc1nc(N)c([N+](=O)[O-])c(Nc2cccc(OC)c2)n1,0
CCC(OC(=O)c1ccco1)C(=O)NCc1ccc(OC)cc1 (stereo not given),-1
COc1ccc(C(=O)NCc2nnc(SCC(=O)Nc3ccc4c(c3)OCO4)o2)cc1,3
O=C1c2ccccc2C(=O)N1CC#CCN1CCN(C(c2ccccc2)c2ccccc2)CC1,11*
CCN(C(=O)[C@@H](C)[C@@H](O)c1ccc2ccccc2c1)c1ccccc1,-1
Cc1ccc(NC(=O)C(=O)N2CCCC2)cc1Cl,1
COc1ccccc1C(=O)N/C(=C/c1ccco1)C(=O)Nc1cccc(C(=O)O)c1,0
COC(=O)[C@]12C[C@H](CC(=O)NCc3ccccc3)C(=O)N(Cc3ccco3)C1=C[C@H](COCc1ccccc1)O[C@@H]2C,1
C/C=C\C=C/C(=O)Nc1cccc(C2=NOC3(C2)C[C@@H](C(N)=O)N(C(=O)C2(C)CC2)C3)c1 (stereo not given in full),11*
C/C=C/C(=O)OCC(=O)Nc1ccc(OC)c(OC)c1,1
CCC1(CC)C(=O)Nc2ccccc21,6
CCCCNC(=O)Nc1c(C(=O)OCC)[nH]c2ccccc12,1
CC(C)C(=O)NCCc1nc(-c2ccccc2Cl)no1,4
CCOC(=O)c1cnc(-c2ccccc2)nc1N1CCOCC1,-1
COc1cccc(NC(=O)CN(C)C(=O)c2ccc(NS(=O)(=O)c3ccc(F)cc3)cc2)c1,0
O=C(Nc1ccccc1N1CCN(C(=O)c2ccc(Cl)cc2)CC1)c1ccc2c(c1)OCO2,10*
O=C(CCn1ccc([N+](=O)[O-])n1)NC1CCCCCC1,1
SMILES,TTR transcr act
C=CCn1c(SCC(=O)c2c(N)n(C)c(=O)n(C)c2=O)nnc1-c1ccoc1C,1
CCOC(=O)c1nn(-c2ccccc2)c(=O)cc1SC(C)C,1
C[C@@H]1CCC(=O)N(CC[C@H](Oc2ccccc2)c2ccccc2)CC1,-1
O=C(Cc1ccc(Nc2nc3ccc(Br)cc3[nH]2)cc1)NCCc1cccs1,-5
CC#CC(=O)N[C@H]1CC[C@@]23CCCN2C(=O)CCC[C@H]3[C@H]1C,-2
O=C1CCCCC1Nc1ccc([N+](=O)[O-])cc1 (stereo not given),12*
CN(C)[C@@H]1CCN(c2cccc3c2S(=O)(=O)N(C2CC2)CCCO3)C1,0
Oc1cccc(C(Nc2nccs2)c2ccc3cccnc3c2O)c1 (stereo not given),-1
COc1ccc(C2c3c(ccc4ccccc34)Oc3ncn4nc(CO/N=C/c5ccccc5)nc4c32)cc1 (stereo not given),12*
COc1ccc(-c2n[nH]c(=S)n2Cc2ccccc2)cc1OC,2
O=C(Nc1nc2ccccc2s1)c1cccc(S(=O)(=O)N2CCc3ccccc32)c1,-2
O=C(O)CSc1cnc2ccccc2n1,8
COC(=O)CCCNC(=O)c1ccc2nc(Cc3ccc(OC)cc3)oc2c1,1
Cc1ccc(-c2nc3cnccn3c2Nc2c(C)cccc2C)o1,-2
C[C@H](NC(=O)c1ncn2c1C(=O)NC[C@H]2C)c1ccccc1,0
CC1CCN(c2nnc(N3CCC(C)CC3)c3ccccc23)CC1,15*
Cc1nc(SCC(N)=O)[nH]c(=O)c1C,4
COc1ccc(/C=C/C(=O)NCC(=O)N2CCC(N(C)CCN3CCOCC3)CC2)cc1OC,1
CC(C)(C)C(=O)n1nc(-c2ccccc2)oc1=O,-2
C[C@H]1[C@H](NC(=O)c2ccc(C(C)(C)C)cc2)CC[C@@]23CCCN2C(=O)CCC[C@@H]13,1
O=C(NCc1ccncc1)c1nc(-c2cccs2)no1,7
